Assay [1] can be described thus: qHTS to identify inhibitors of the type 1 interferon - major histocompatibility complex class I in skeletal muscle: primary screen against the NCATS Pharmaceutical Collection (AID 1347407).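 Further: luminescence of HiBiT knocked into endogenous HLA-B as interferon-induced MHC class I level.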 Summed up:
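A qHTS format is used: 8-point, 1:5 compound series with 46 uM top final concentration, applied alongside 4 ng/ml IFN-beta to HLA-B*08:01-HiBiT knock-in myoblasts. Luminescence is measured after 24 h treatment.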
Background: qHTS replaces the single test concentration by a dilution series.

The nature of assay [2]: qHTS to identify inhibitors of the type 1 interferon - major histocompatibility complex class I in skeletal muscle: primary screen against the NCATS LOPAC collection (AID 1347405).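 Further: human myoblasts with HiBiT tag on endogenous HLA-B stimulated by IFN-beta; lytic HiBiT luminescence reporting HLA-B protein level.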 Summed up:
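First, engineered myoblasts carrying HLA-B-HiBiT were seeded in medium lacking dexamethasone with 4 ng/ml IFN-beta. After 1 hr, compounds were pinned in (top 46 uM final, 7 points). After 24 hrs at 37 C, luminescence was measured following 10 min lysis.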

Assay [3] is described as follows: qHTS for inhibitors of adenylyl cyclases using a fission yeast platform: a pilot screen against the NCATS LOPAC library (AID 1347410). Summed up:
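Inhibition of GNAS-stimulated AC9 activity in S. pombe was inferred from derepression of a PKA-repressed fbp1-GFP reporter, measured as cytometric fluorescence after 18 h at 30C with compounds at up to 57 µM.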

Assay [4] in a line: qHTS to identify inhibitors of the type 1 interferon - major histocompatibility complex class I in skeletal muscle: primary screen against the NCATS Mechanism Interrogation Plate v5.0 (MIPE) Libary (AID 1347411). Further: nearly all actives have a fitted effect of over 65% in size. Summed up: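 Seed engineered human myoblasts (HLA-B HiBit) in medium without dexamethasone containing 4 ng/ml IFN-beta; after 1 hr add compound titrations (top 46 uM final). Incubate 24 hrs at 37 C, lyse 10 min with HiBiT reagent, read luminescence.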

17 compounds from PubChem BioAssay (NCATS) can be followed below.

Results filed as inconclusive are left out. Where a call stands in place of a potency, no number is given. Calls of active or inactive are those of the source. The call rests on the fitted dose curve; in most records, active means well fitted curve in the direction sought with a large enough effect; inconclusive means small, poorly fitted or top-dose-only effect, or another doubt; inactive means no such curve, though single readings can be large; an effect the other way counts as inactive or inconclusive.

Take `C[C@]12C=CC(=O)C=C1CC[C@@H]1[C@@H]2CC[C@@]2(C)[C@H]1CC[C@]2(C)O`: the Potency result in assay [1] was “inactive”.

As to `CN1C(=O)CN=C(c2ccccc2)c2cc(Cl)ccc21`, in assay [1], the Potency result is “inactive”.

Take `CNC(C)Cc1ccc2c(c1)OCO2` (centres undefined): in assay [1], the Potency entry is “inactive”.

Consider `ClCc1cccc(Cl)c1`, for which the Potency entry in assay [1] was “inactive”.

As for `CC[C@H](O)C(C[C@H](C)N(C)C)(c1ccccc1)c1ccccc1`, the Potency entry in assay [1] is “inactive”.

As to `CCC(=O)C(CCN(C)C)(c1ccccc1)c1ccccc1`, in assay [1], the Potency entry was “inactive”.

As to `O=C(CCCCl)c1ccc(F)cc1`, in assay [1], the Potency entry is “inactive”.

Turning to `CCCC(C)C1(CC)C(=O)N=C(S)NC1=O` (centres undefined), in assay [1], the Potency result is “inactive”.

For the compound `NC1(c2ccccc2)CCCCC1`, the Potency entry in assay [1] is “inactive”.

Consider `CCOC(=O)C1(c2ccccc2)CCN(CCc2ccc(N)cc2)CC1`, for which the Potency entry in assay [1] was “inactive”.

Take `O=C(O)c1nn(Cc2ccc(Cl)cc2Cl)c2ccccc12`: the compound was classed as inactive in assay [2] and in assay [3]. Further, the Potency entry in assay [1] and in assay [4] was “inactive” in each case.

Turning to `C[C@]12CC[C@H]3[C@@H](CC=C4C[C@@H](O)CC[C@@]43C)[C@@H]1CC[C@@H]2O`, the Potency result in assay [1] was “inactive”.

For the compound `NC(=O)CN1CCCC1=O`, the outcome in assay [2] and in assay [3] was inactive. In addition, the Potency entry in assay [1] was “inactive”.

For `COC(=O)C1=CCCN(C)C1`, the outcome in assay [2] and in assay [3] was inactive. In addition, in assay [1], the Potency entry was “inactive”.

For `COP(=S)(OC)Oc1ccc(S(N)(=O)=O)cc1`, the Potency result in assay [1] is “inactive”.

As to `Oc1c(Br)cc(Br)cc1Br`, in assay [1], the Potency result is “inactive”.

Regarding `ClC1=C(Cl)C2(Cl)C(CBr)CC1(Cl)C2(Cl)Cl` (centres undefined), the Potency result in assay [1] was “inactive”.
